Assay results: PubChem BioAssay (NCATS)
Values joined by “and” are separate entries in the source; they are usually repeats but may differ in a detail not shown here. Equal entries are not always repeated. Records with an inconclusive call do not appear. Active and inactive are the calls of the source. Calls come from the whole dose curve; as a rule, active = well fitted curve in the direction sought with a large enough effect; inconclusive = small, poorly fitted or top-dose-only effect, or another doubt; inactive = no such curve, though single readings can be large; an effect the other way counts as inactive or inconclusive.

How the values were obtained:
[1] = Cellular Toxicity (caspase-3) Jurkat (AID 655);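 note: cells exposed to compound for 16 h at 37 °C before reading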; note: potency is the fitted concentration of half-maximal effect
In short: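 qHTS in human Jurkat T-cell leukemia line: 16 hr compound treatment at 37 °C, caspase-3/7 activity measured by Caspase-Glo luminescence. AC50 derived from Hill equation.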

[2] = Cellular Toxicity (caspase-3) HUV-EC-C (AID 656)
In short: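 Concentration-dependent caspase 3/7 induction was assessed in HUV-EC-C cells exposed for 16 hours. Data scaled between DMSO and tamoxifen (100 uM) controls.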

[3] = Cellular Toxicity (caspase-3) SHSY5Y (AID 657)
In short: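 Readout: caspase-cleaved peptide-aminoluciferin substrate driving luciferase light in SH-SY5Y neuroblastoma cells after 16 h treatment. Response normalized to DMSO and 10 uM staurosporine controls.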

[4] = Cellular Toxicity (caspase-3) BJ (AID 658); conditions: Potency: caspase-3 activation;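 note: 0% = DMSO basal and 100% = 10 µM staurosporine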
In short: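 BJ human foreskin fibroblasts, 1000 cells/well, treated 16 hours at 37 °C in complete medium; caspase 3/7 activity by Caspase-Glo luminescence after 1 hr at room temperature. Normalized to DMSO and 10 uM staurosporine; AC50 from Hill fits.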

[5] = Cellular Toxicity (caspase-3) MRC-5 (AID 659);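 note: 0% = DMSO basal and 100% = 10 µM staurosporine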
In short: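 MRC-5 human normal lung fibroblasts, 1500 cells/well, treated 16 h at 37 °C in complete medium. Caspase 3/7 measured by Caspase-Glo luminescence after 1 h at room temperature. Normalized to DMSO and 10 uM staurosporine; AC50 from Hill fit.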

[6] = Cellular Toxicity (caspase-3) Mesangial (AID 660);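 note: combined caspase 3 and 7 activity read by Caspase-Glo luminescence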
In short: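 Concentration-response qHTS: compound-induced rise in caspase 3/7 luminescence in human mesangial cells after 16 h, normalized to DMSO and 100 uM tamoxifen controls.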

[7] = Cellular Toxicity (caspase-3) SK-N-SH (AID 661); conditions: SK-N-SH caspase-3 activation, qHTS; caspase-3 activation: at 91.7 µM (top of the series), DMSO as zero, staurosporine as full;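 note: 0% = DMSO basal and 100% = 10 µM staurosporine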
In short: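 Caspase 3/7 activation is measured as a luminescence increase from aminoluciferin released by substrate cleavage in SK-N-SH cells after 16 hr compound treatment; values are AC50 from concentration-response curves.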

[8] = Cellular Toxicity (caspase-3) H-4-II-E (AID 663);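 note: cells exposed to compound for 16 hr before readout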
In short: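 Rat hepatoma H-4-II-E cells (1500/well) plated 5 hr, then exposed to compound titrations for 16 hr at 37 °C. Caspase-Glo 3/7 luminescence read after 20 min at RT; data normalized to DMSO and 100 uM tamoxifen, AC50 from Hill fits.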

[9] = Cellular Toxicity (caspase-3) Hek293 (AID 664); conditions: HEK293 caspase-3 activation, DMSO = 0%, 100 µM tamoxifen = 100%; at 92.2 µM (top of the series);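 note: cells exposed to compound for 16 h at 37 °C before readout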
In short: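 Activation of caspase-3/7 is measured as increased luminescence from cleaved peptide-aminoluciferin substrate in HEK293 cells treated 16 hours at 37 °C. AC50 values come from Hill-equation fits of concentration-response data.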

[10] = Cellular Toxicity (caspase-3) N2a (AID 665);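 note: compound exposure lasted 16 h at 37 °C before readout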
In short: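 Plated mouse neuroblastoma N2a cells received titrated compounds for 16 h in complete medium. Caspase activity was then detected with a peptide-aminoluciferin luminescent reagent.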

[11] = Cellular Toxicity (caspase-3) NIH 3T3 (AID 666);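 note: caspase signal read after 16 h compound exposure; 0% = DMSO basal and 100% = 100 µM tamoxifen stimulation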
In short: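 Concentration-response qHTS in NIH 3T3 mouse fibroblasts scores caspase-3/7 activation as rising luminescence after 16 hr compound exposure. Signals are scaled between DMSO-only and 100 uM tamoxifen.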

[12] = target: Cytochrome P450 3A4 (Homo sapiens) (UniProt P08684); assay: qHTS Assay for Inhibitors and Substrates of Cytochrome P450 3A4 (AID 884); note: % is set by controls: 0 for no effect and ±100 for the full control effect; nearly all actives have a fitted effect of over 50% in size
In short: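 20 nM human CYP3A4 with 25 uM Luciferin-PPXE (at KM) in 200 mM KPO4, preincubated 10 min with compound; NADPH regeneration started a 60 min RT reaction. Luciferin detected by luminescence, normalized to 57 uM ketoconazole as full inhibition.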

[13] = Cell Viability - LYMP2-001 (AID 921);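 note: cells exposed to compound for 24 h at 37 °C; nearly all actives have a fitted effect of over 70% in size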; note: potency is the fitted concentration of half-maximal effect
In short: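 A lymphoblastoid cell line of human origin was treated with library compounds across a concentration series for 24 hours, and viable cell number was estimated from ATP-driven luciferase light output. Hill modeling gave AC50.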

[14] = target: Cytochrome P450 3A4 (Homo sapiens) (UniProt P08684); assay: qHTS Assay for Activators of Cytochrome P450 3A4 (AID 885); note: nearly all actives have a fitted effect of over 65% in size
In short: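 20nM CYP3A4 + 25uM Luciferin-PPXE (=KM), 200mM KPO4; cpd 10 min RT; NADPH regen, 60 min RT; stop w/ detection buffer, 20 min; luminescence. Normalized to 57 uM ketoconazole.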

[15] = Confirmation and Secondary Assay for Modulators of Hemoglobin Beta Chain Splicing at IVS2 654 locus (AID 910);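 note: HeLa cells stably carrying EGFP split by mutant beta-globin IVS2-654 intron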;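 note: potency is the fitted concentration of half-maximal effect; potency of activators that raise GFP signal by restoring correct splicing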
In short: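 HeLa cells stably expressing EGFP interrupted by β-globin IVS2-654 intron, seeded overnight in Opti-MEM/2% FCS, then treated 2 days at 37 °C. Restored splicing read as total peak GFP intensity per well by laser scanning cytometry (488 nm excitation, 500–520 nm emission); 500 nM antisense PNA as control.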

Sequence of Cytochrome P450 3A4 (Homo sapiens) (P08684 whole entry, looked up): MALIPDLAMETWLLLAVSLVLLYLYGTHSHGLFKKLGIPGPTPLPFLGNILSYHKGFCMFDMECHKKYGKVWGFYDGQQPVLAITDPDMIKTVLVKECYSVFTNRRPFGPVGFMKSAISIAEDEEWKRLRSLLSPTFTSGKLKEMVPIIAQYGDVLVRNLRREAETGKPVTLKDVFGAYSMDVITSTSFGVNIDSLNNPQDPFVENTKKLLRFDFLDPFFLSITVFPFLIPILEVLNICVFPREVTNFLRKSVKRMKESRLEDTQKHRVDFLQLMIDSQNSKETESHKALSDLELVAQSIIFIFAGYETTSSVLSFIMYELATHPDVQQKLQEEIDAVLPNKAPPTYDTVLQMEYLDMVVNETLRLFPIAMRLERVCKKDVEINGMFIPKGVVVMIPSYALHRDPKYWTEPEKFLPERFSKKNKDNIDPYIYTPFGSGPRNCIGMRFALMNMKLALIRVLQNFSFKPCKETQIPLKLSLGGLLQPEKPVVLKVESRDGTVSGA

C[C@H]1O[C@@H](O[C@H]2[C@@H](O)C[C@H](O[C@H]3[C@@H](O)C[C@H](O[C@H]4CC[C@@]5(C)[C@H](CC[C@@H]6[C@@H]5C[C@@H](O)[C@]5(C)[C@@H](C7=CC(=O)OC7)CC[C@]65O)C4)O[C@@H]3C)O[C@@H]2C)C[C@H](O)[C@@H]1O
inactive: outcome [2] | Potency [3] | Potency [4] | outcome [5] | outcome [6] | Potency [7] | outcome [8] | caspase-3 activation [9] -3.59% | outcome [10] | outcome [11] | Potency [12]
active: Potency [1] 12.6 nM | Potency [13] 316 nM

OCC(O)CO
inactive: Potency [1] | outcome [2] | Potency [3] | Potency [4] | outcome [5] | outcome [6] | Potency [7] | outcome [8] | caspase-3 activation [9] 3.75% and 1.59% | outcome [10] | outcome [11] | Potency [12] | Potency [13]

C[C@H](CCC(=O)O)[C@H]1CC[C@H]2[C@@H]3[C@H](O)C[C@@H]4C[C@H](O)CC[C@]4(C)[C@H]3C[C@H](O)[C@]12C
inactive: Potency [1] | outcome [2] | Potency [3] | Potency [4] | outcome [5] | outcome [6] | Potency [7] | outcome [8] | caspase-3 activation [9] -0.41% | outcome [10] | outcome [11] | Potency [13]

CCCCO
inactive: Potency [1] | outcome [2] | Potency [3] | Potency [4] | outcome [5] | outcome [6] | Potency [7] | outcome [8] | caspase-3 activation [9] 0.832% and 0.952% | outcome [10] | outcome [11] | Potency [12] | Potency [13]

Nc1ccc(N=Nc2ccccc2)c(N)n1
active: Potency [15] 15800 nM
inactive: Potency [1] | outcome [2] | Potency [3] | Potency [4] | outcome [5] | outcome [6] | Potency [7] | outcome [8] | caspase-3 activation [9] -7.28% | outcome [10] | Potency [14] | Potency [13]

c1ccc2ccccc2c1
inactive: Potency [1] | outcome [2] | Potency [3] | Potency [4] | outcome [5] | outcome [6] | Potency [7] | outcome [8] | caspase-3 activation [9] -0.432% | outcome [10] | outcome [11] | Potency [12] | Potency [13]

Nc1nccs1
inactive: Potency [1] | outcome [2] | Potency [3] | Potency [4] | outcome [5] | outcome [6] | Potency [7] | outcome [8] | caspase-3 activation [9] 0.166% | outcome [10] | outcome [11] | Potency [12] | Potency [15] | Potency [13]

CO
inactive: Potency [1] | outcome [2] | Potency [3] | Potency [4] | outcome [5] | outcome [6] | Potency [7] | outcome [8] | caspase-3 activation [9] -0.124% | outcome [10] | outcome [11] | Potency [12] | Potency [13]
